Experimental data: PubChem BioAssay (NCI)
This is part of a sample that, as a whole, favours compounds with a hit. Of some 83,000 tested, about 20% had one in any assay.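 Each cell line was grown in a 96-well plate and treated with one concentration of compound for 48 hours. Values below 10 were considered active.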 A number with no mark means an inactive call. The source made the active and inactive calls.

The molecules below were run on PC-3 prostate (assay: NCI-60 one-dose screen, 48 h (100 = growth as untreated, 0 = no growth, -100 = all killed)). Details: 10 µM unless noted.

Work on Cc1c(C(=O)Nc2nc(-c3ccccc3)cs2)nnn1-c1ccccc1Br yielded a growth of 44.8% [50 µM].

First: Clc1ccc(Nc2nc(Nc3ccccc3)nc(Nc3ccc(-c4cc(-c5ccc(Cl)cc5)on4)cc3)n2)cc1
Second: COc1ccc(NC(=O)c2ccc3c(c2)nc(-c2ccc(Cl)cc2)n3-c2cc(C(C)(C)C)[nH]n2)cc1
The growth of the first is lower: 46.1% for the first, 68.1% for the second.

First: C=C1CC[C@@H]2[C@@](C)(CCC[C@]2(C)C(=O)O)[C@@H]1CC[C@H](CO)CCO
Second: COC(=O)[C@@]12CC[C@@H](C)[C@]3(C[C@@H](c4ccoc4)OC3=O)[C@H]1CC[C@@H]1O[C@@]12C
The growth of the first is higher: 99.7% for the first, 95.2% for the second.

Going from COC(=O)CCC(=O)c1ccccc1 to COc1ccc(/C=N/NC(=O)c2cnn(CC(O)Cc3ccccc3)c2N)cc1OC1CCCC1 (configuration not stated), the growth falls from 117% to 69.9%.

Compared with COc1ncnc2c1ncn2C/C(Br)=C(\Br)CCl, C=CC(=O)N1CC2(CC(n3nc(-c4ccc(Oc5ccccc5)cc4)c4c(N)ncnc43)C2)C1 is higher in growth: 46.4% for the first, 51.3% for the second.

Compared with CN1CCC(OC2c3ccccc3CCc3ccccc32)CC1, O=C1C(N2CCOCC2)=Cc2cccc3cccc1c23 is higher in growth: 78.3% for the first, 95.4% for the second.

First: O=[N+]([O-])c1ccc(C=C2C(Cl)=C(Cl)C(Cl)=C2Cl)cc1
Second: COc1ccc(/C=C2\Oc3cc(C)c(Cl)cc3C2=O)cc1OC
The growth of the first is lower: 58.5% for the first, 101% for the second.

COc1ccc(OC)c(/C=C2\Oc3cc(O)ccc3C2=O)c1 and COc1ccc(OC)c(C2C(C#N)=C(N)Oc3cc(O)ccc32)c1 (configuration not stated) are the same in growth: 95.5% for the first, 95.5% for the second.

Compared with COc1ccc(-c2nn(-c3ccc(NC(=O)c4ccc(Cl)c(Cl)c4)cc3)cc2-c2ccncc2)cc1Cl, COc1ccc(-c2csc3c2-n2cccc2C3=O)cc1O is lower in growth: 26.7% for the first, 17.2% for the second.

Compared with O=c1oc2ccccc2cc1-c1csc(N=Nc2c(O)[nH]c3ccc(Cl)cc23)n1, Oc1cccc(Nc2nc(-c3ccccn3)cs2)c1 is lower in growth: 100% for the first, 94.5% for the second.

Compared with COc1cc2nc(N3CCC[C@H](NC4=CC(=O)c5ccccc5C4=O)C3)nc(N)c2cc1OC, CCOC(=O)c1c(-c2cc(OC)c(OC)c(OC)c2)csc1N is higher in growth: 54.5% for the first, 88.6% for the second.

First: N#Cc1c(-c2cccc(F)c2)cc(-c2ccc(Br)s2)[nH]c1=O
Second: N#CC1=C(N)Oc2cc(N)ccc2C1c1ccc(F)cc1 (configuration not stated)
The growth of the first is lower: 78.2% for the first, 90.8% for the second.

First: O=S(=O)(/N=C1C=C/C(=N\S(=O)(=O)c2ccccc2)c2ccccc2\1)c1ccccc1
Second: COc1cc(C(F)(F)F)ccc1-c1cc(-c2ccc(F)cc2)n[nH]1
The growth of the first is higher: 79.6% for the first, 76% for the second.

Going from CC(=O)N(CC(O)CO)c1c(I)c(C(=O)NCCO)c(I)c(C(=O)NCC(O)CO)c1I (configuration not stated) to CCN(CC)CCCNc1ccc(C)c2sc3ccccc3c(=O)c12, the growth falls from 81.3% to 22.7%.

Compared with Cc1nc2ccc(Cl)cc2n1C, CC(C)NCC(O)COc1ccc(CCOCC2CC2)cc1 (configuration not stated) is lower in growth: 101% for the first, 80% for the second.

C[C@@H](Oc1cc(-c2cnn(C3CC4(CCNCC4)C3)c2)cnc1N)c1c(F)ccc(Cl)c1Cl was tested, and the growth was 6.2% (active).

Each molecule was assayed on SK-MEL-5 melanoma in the same assay as above. Details: 10 µM unless noted.

For COc1cc2cc(Oc3ccc(NC(=O)Nc4ccc(Cl)c(C(F)(F)F)c4)cc3)c(C)nc2cc1OCCN1CCCCC1, the growth was -76.1% (active).
With Cc1c(C(=O)Nc2nc(-c3ccccc3)cs2)nnn1-c1ccccc1Br the growth was -68.6% [50 µM] (active).
In the case of COc1ccc(-c2nc3sc(C)cn3c2/C=C/C(=O)c2cc(OC)c(OC)c(OC)c2)cc1, the growth is reported as 4.08% (active).
For COc1ccc(-c2nn(-c3ccc(NC(=O)c4ccc(Cl)c(Cl)c4)cc3)cc2-c2ccncc2)cc1Cl, the growth was 5.09% (active).
In the case of CCN(CC)CCCNc1ccc(C)c2sc3ccccc3c(=O)c12, the growth is reported as -99.4% (active).

First: CN1CCN(c2ccc3nc(-c4ccc5nc(-c6ccc(C(F)(F)F)cc6)[nH]c5c4)[nH]c3c2)CC1
Second: COc1ccc(NC(=O)c2ccc3c(c2)nc(-c2ccc(Cl)cc2)n3-c2cc(C(C)(C)C)[nH]n2)cc1
The growth of the first is lower: 44.2% for the first, 70.7% for the second.

Compared with Clc1ccc(Nc2nc(Nc3ccccc3)nc(Nc3ccc(-c4cc(-c5ccc(Cl)cc5)on4)cc3)n2)cc1, O=C1c2ccccc2-c2nnc(-c3ccc(Br)cc3)cc21 is lower in growth: 86% for the first, 51.1% for the second.

First: C=C1CC[C@@H]2[C@@](C)(CCC[C@]2(C)C(=O)O)[C@@H]1CC[C@H](CO)CCO
Second: COC(=O)[C@@]12CC[C@@H](C)[C@]3(C[C@@H](c4ccoc4)OC3=O)[C@H]1CC[C@@H]1O[C@@]12C
The growth of the first is higher: 112% for the first, 98.9% for the second.

First: COC(=O)CCC(=O)c1ccccc1
Second: O=C(COc1cccc(/C=C2\COc3ccccc3C2=O)c1)c1ccccc1
The growth of the first is higher: 130% for the first, 47.7% for the second.

Compared with COc1ncnc2c1ncn2C/C(Br)=C(\Br)CCl, COc1ccc(/C=N/NC(=O)c2cnn(CC(O)Cc3ccccc3)c2N)cc1OC1CCCC1 (configuration not stated) is higher in growth: 53.7% for the first, 62.7% for the second.

Going from O=[N+]([O-])c1ccc(C=C2C(Cl)=C(Cl)C(Cl)=C2Cl)cc1 to COc1ccc(/C=C2\Oc3cc(C)c(Cl)cc3C2=O)cc1OC, the growth falls from 121% to 91.8%.

First: COc1ccc(OC)c(/C=C2\Oc3cc(O)ccc3C2=O)c1
Second: Cc1ccc(S(=O)(=O)N2CCc3ccc(O)c4c3C2Cc2cc(Cl)ccc2-4)cc1 (configuration not stated)
The growth of the first is higher: 92.4% for the first, 52.8% for the second.

Compared with Cc1cc(=O)c2c(C)ccc(C)c2[nH]1, Cc1nc2ccc(Cl)cc2n1C is lower in growth: 110% for the first, 99.6% for the second.

First: O=C1CN2CCC1C/C2=C\c1ccnc2c(Cl)cccc12 (configuration not stated)
Second: Oc1cccc(Nc2nc(-c3ccccn3)cs2)c1
The growth of the first is higher: 108% for the first, 91.1% for the second.

Going from O=c1oc2ccccc2cc1-c1csc(N=Nc2c(O)[nH]c3ccc(Cl)cc23)n1 to N#Cc1c(-c2cccc(F)c2)cc(-c2ccc(Br)s2)[nH]c1=O, the growth falls from 104% to 68.8%.

First: CC(=O)N(CC(O)CO)c1c(I)c(C(=O)NCCO)c(I)c(C(=O)NCC(O)CO)c1I (configuration not stated)
Second: CC(C)NCC(O)COc1ccc(CCOCC2CC2)cc1 (configuration not stated)
The growth of the first is lower: 91.7% for the first, 95% for the second.
